Measured values as given in the supplement of paper PMC12645437, “Orthogonal IMiD-Degron Pairs Induce Selective Protein Degradation in Cells” (ACS Chemical Biology, 2025).
In all, about 8,300 sequences were measured (“log2 fold change of degron read counts, EGFP-low vs EGFP+ sorted cells (limma voom), compound-induced degradation”: median about -1.1, highest 2% from about 3.2 on). This is one part of a sample in which the highest values are shown more often than they occur.

T1: CRBN, Q96SW2
T1 chain: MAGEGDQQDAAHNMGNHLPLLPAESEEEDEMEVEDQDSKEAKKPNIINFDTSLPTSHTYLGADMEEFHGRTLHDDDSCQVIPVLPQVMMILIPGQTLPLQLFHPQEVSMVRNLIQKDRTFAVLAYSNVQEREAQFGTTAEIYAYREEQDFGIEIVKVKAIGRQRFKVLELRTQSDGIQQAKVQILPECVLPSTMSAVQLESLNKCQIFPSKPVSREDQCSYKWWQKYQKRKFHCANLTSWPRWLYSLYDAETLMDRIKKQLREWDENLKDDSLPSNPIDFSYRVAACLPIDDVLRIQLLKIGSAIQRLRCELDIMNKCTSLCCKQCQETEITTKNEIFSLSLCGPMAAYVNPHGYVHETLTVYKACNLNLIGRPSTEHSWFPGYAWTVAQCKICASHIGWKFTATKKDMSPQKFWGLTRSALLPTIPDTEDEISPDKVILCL


Biological target: T1, CRBN, Q96SW2
Assay: log2 fold change of degron read counts, EGFP-low vs EGFP+ sorted cells (limma voom), compound-induced degradation; higher = more compound-induced degradation of the degron-EGFP fusion; degrons are variants of IKZF1/3 zinc finger 2; compound dose not given here
Settings: Jurkat, 18 h
Description: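 Pooled library of 8380 IKZF3 ZF2 degron mutants (positions 146-167 varied within the IKZF3 130-189 degron; only the varied core is printed, flanks not printed) fused to EGFP with IRES-mCherry, lentivirally expressed in Jurkat cells. mCherry+ cells were treated with one IMiD compound for 18 h (dose not stated) and FACS-sorted into EGFP-low and EGFP+ populations. Degron sequences were counted by NGS, and log2FC (EGFP-low vs EGFP+) was estimated by limma voom over 3 biological replicates.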

[1] = compound: compound 19 (5-tert-butyl-thalidomide)
[2] = compound: compound 22 (5-morpholino-thalidomide)
[3] = compound: compound 33 (diphenyl IMiD analogue)
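Note: pooled lentiviral library of zinc finger degron-EGFP fusions in mCherry-positive Jurkat cells, FACS-sorted after compound exposure, with degron abundance counted by next-generation sequencing.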

Sequence | log2 fold change of degron read counts [1] | log2 fold change of degron read counts [2] | log2 fold change of degron read counts [3] | log2 fold change of degron read counts (compound: thalidomide)
FDCDQCGAEFTQKGNLLRHIKL [46F_47D_49D_50Q_52G_53A_54E_55F_67L_, Q9UKT9] | -3.44 | -3.7 | -3.04 | -3.25
FVCEVCGAFFTQKGNLLRHIKL [46F_47V_49E_50V_52G_53A_54F_55F_67L_, Q9UKT9] | -0.979 | -0.472 | 1.09 | 0.698
FDCPQCGAMFTQKGNLLRHIKL [46F_47D_49P_50Q_52G_53A_54M_55F_67L_, Q9UKT9] | -2.55 | -2.86 | -1.76 | -1.75
FFCNQCGRSFTQKGNLLRHIKL [46F_47F_49N_50Q_52G_53R_54S_55F_67L_, Q9UKT9] | -2.31 | -2.35 | -2.54 | -2.53
FYCDQCGAEFTQKGNLLRHIKL [46F_47Y_49D_50Q_52G_53A_54E_55F_67L_, Q9UKT9] | -1.15 | -2.26 | -1.96 | -3.08
FNCPICGHAFTQKGNLLRHIKL [46F_47N_49P_50I_52G_53H_54A_55F_67L_, Q9UKT9] | -1.92 | -2.91 | -2.41 | -1.74
FWCPICGAEFTQKGNLLRHIKL [46F_47W_49P_50I_52G_53A_54E_55F_67L_, Q9UKT9] | 2.47 | 2.5 | 1.96 | 0.113
FDCNQCGHAFTQKGNLLRHIKL [46F_47D_49N_50Q_52G_53H_54A_55F_67L_, Q9UKT9] | -2.71 | -2.67 | -2.47 | -2.94
FKCDICGAEFTQKGNLLRHIKL [46F_47K_49D_50I_52G_53A_54E_55F_67L_, Q9UKT9] | -3.02 | -3.75 | -4.07 | -2.58
FKCSVCGHVFTQKGNLLRHIKL [46F_47K_49S_50V_52G_53H_54V_55F_67L_, Q9UKT9] | -3.06 | -3.01 | -3.11 | -3.07
FWCEQCGAQFTQKGNLLRHIKL [46F_47W_49E_50Q_52G_53A_54Q_55F_67L_, Q9UKT9] | 0.92 | 2.94 | 0.838 | -0.633
FKCPICGACFTQKGNLLRHIKL [46F_47K_49P_50I_52G_53A_54C_55F_67L_, Q9UKT9] | -0.511 | -2.33 | -2.58 | -0.71
FHCPICGACFTQKGNLLRHIKL [46F_47H_49P_50I_52G_53A_54C_55F_67L_, Q9UKT9] | 2.71 | 2.64 | 2.08 | 0.899
FGCPICGACFTQKGNLLRHIKL [46F_47G_49P_50I_52G_53A_54C_55F_67L_, Q9UKT9] | 3.9 | 2.82 | 2.74 | 1.24
FFCPICGACFTQKGNLLRHIKL [46F_47F_49P_50I_52G_53A_54C_55F_67L_, Q9UKT9] | 3.22 | 3.44 | 2.28 | 1.16
FECPICGACFTQKGNLLRHIKL [46F_47E_49P_50I_52G_53A_54C_55F_67L_, Q9UKT9] | 0.233 | -0.321 | 2.66 | 2.94
FRCPICGACFTQKGNLLRHIKL [46F_47R_49P_50I_52G_53A_54C_55F_67L_, Q9UKT9] | -0.121 | 0.343 | 1.61 | 1.35
LQCEICGFFCTQKGNLLRHIKL [46L_47Q_49E_50I_52G_53F_54F_55C_67L_, Q9UKT9] | -0.636 | -0.227 | 0.554 | 1.77
FVCEICGRLFTQKGNLLRHIKL [46F_47V_49E_50I_52G_53R_54L_55F_67L_, Q9UKT9] | -1.71 | -1.28 | -0.137 | 0.207
FWCNICGASFTQKGNLLRHIKL [46F_47W_49N_50I_52G_53A_54S_55F_67L_, Q9UKT9] | 2.6 | 3.54 | 1.69 | 0.481
FQCNICGASFTQKGNLLRHIKL [46F_47Q_49N_50I_52G_53A_54S_55F_67L_, Q9UKT9] | 0.609 | 1.43 | 1.22 | 3.34
FYCNICGASFTQKGNLLRHIKL [46F_47Y_49N_50I_52G_53A_54S_55F_67L_, Q9UKT9] | 2.45 | 2.95 | 1.49 | -0.148
FMCNICGASFTQKGNLLRHIKL [46F_47M_49N_50I_52G_53A_54S_55F_67L_, Q9UKT9] | -0.622 | 0.367 | 2.22 | 0.902
FACNICGASFTQKGNLLRHIKL [46F_47A_49N_50I_52G_53A_54S_55F_67L_, Q9UKT9] | 2.29 | 2.03 | 0.254 | 0.112
FNCNICGASFTQKGNLLRHIKL [46F_47N_49N_50I_52G_53A_54S_55F_67L_, Q9UKT9] | 1.49 | 0.652 | 0.369 | -0.42
FHCDVCGAFFTQKGNLLRHIKL [46F_47H_49D_50V_52G_53A_54F_55F_67L_, Q9UKT9] | -1.48 | -1.49 | -1.88 | -2.83
FKCNICGAKFTQKGNLLRHIKL [46F_47K_49N_50I_52G_53A_54K_55F_67L_, Q9UKT9] | -2.4 | -3.54 | -2.58 | -2.17
FRCSVCGHFFTQKGNLLRHIKL [46F_47R_49S_50V_52G_53H_54F_55F_67L_, Q9UKT9] | -2.15 | -2.33 | -2.44 | -1.78
